GLP1R inv ag: GLP-1 receptor (human) inverse agonism | P43220 | HEK293 GLP-1R CRE-luciferase, luminescence, 24 h; GLP-1R form is constitutively active | Potency, µM (series often up to 38.3 µM), usual class: inhibitors | 1.6% of 410,000 active | AID 624417; note: nearly all actives have a fitted effect of over 55% in size
Target sequence (P43220 whole entry, looked up): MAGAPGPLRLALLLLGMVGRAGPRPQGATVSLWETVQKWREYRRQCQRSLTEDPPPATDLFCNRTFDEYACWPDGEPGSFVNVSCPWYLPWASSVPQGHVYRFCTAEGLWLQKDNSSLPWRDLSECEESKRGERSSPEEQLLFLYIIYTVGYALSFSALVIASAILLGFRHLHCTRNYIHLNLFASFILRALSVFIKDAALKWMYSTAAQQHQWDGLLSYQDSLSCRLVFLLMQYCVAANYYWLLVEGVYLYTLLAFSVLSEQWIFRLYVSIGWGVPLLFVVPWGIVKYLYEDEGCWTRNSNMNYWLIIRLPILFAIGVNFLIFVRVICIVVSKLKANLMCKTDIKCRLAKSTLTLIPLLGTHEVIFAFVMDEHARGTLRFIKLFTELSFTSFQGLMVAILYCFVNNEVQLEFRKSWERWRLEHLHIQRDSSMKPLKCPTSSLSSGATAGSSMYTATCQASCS
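Using stably transfected HEK293 (constitutively active GLP-1R, cAMP-luciferase reporter), compounds were incubated 24 hr and luciferase measured by luminescence.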
GLP-1R agonist: GLP-1 receptor (human) agonism; P43220; HEK293 GLP-1R CRE-luciferase, luminescence, 4-6 h; cells express a hypersensitive GLP-1R form; Potency, µM (top dose mostly 45.6 µM), usual class: activators; 0.007% of 380,000 active; AID 624172
PTHR1 agonist: agonists of human PTHR1 parathyroid hormone receptor. AID 743266. Potency, µM (titrated, usually from 115 µM), usual class: activators. HEK293 GP2 PTHR1 cells, GloSensor cAMP luminescence, 1 h. Q03431. 0.075% of 410,000 active; note: nearly all actives have a fitted effect of over 55% in size
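HEK-293-derived GP2 cells expressing PTHR1 and a GloSensor cAMP reporter, 3,000/well, plated overnight, given luciferin plus IBMX (each 0.5 mM as added) for 1 h at 37 °C, then compound for 1 h at 37 °C. Luminescence was read after 15 min at room temperature.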
KAT2A inh: blocks human GCN5L2 histone acetyltransferase; 0.21% of 390,000 active; Q92830; AID 504327; GCN5L2 HAT assay, ThioGlo1 CoA-SH fluorescence; Potency, µM (top dose mostly 58.9 µM), hits mostly inhibitors
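Free CoA generated was detected with ThioGlo1 (50uM) fluorescence at Ex340nm/Em540nm, read immediately and after 20 min at room temperature. Enzyme, 20 nM in HEPES pH 7.5 buffer, saw compounds 15 min before adding 75uM H3(1-25) peptide and 70uM acetyl-CoA.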
GLP1R cytotox: cytotoxicity in counter-screen for GLP-1R inverse agonists; HEK293 cAMP-luciferase reporter cells, luminescence, 24 h; Potency, µM (series often up to 38.3 µM), actives largely listed as inhibitors; 0.13% of 410,000 active; AID 624418;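 note: loss of luciferase light is scored as toxicity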
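Compound-treated cells are incubated 24 hr at 37 deg C under 5% CO2 after a 12 hour attachment period, then luciferase detection reagent is added and luminescence is measured following 12 min at room temperature; lowered signal indicates toxicity.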
RGS4 inh: blocks human RGS4-accelerated GTP hydrolysis; P49798; Transcreener GDP fluorescence polarization, RGS4-accelerated GTP hydrolysis; Potency, µM (doses to about 114 µM), usual class: inhibitors; 0.039% of 390,000 active; note: nearly all actives have a fitted effect of over 75% in size
Target sequence (P49798 whole entry, looked up): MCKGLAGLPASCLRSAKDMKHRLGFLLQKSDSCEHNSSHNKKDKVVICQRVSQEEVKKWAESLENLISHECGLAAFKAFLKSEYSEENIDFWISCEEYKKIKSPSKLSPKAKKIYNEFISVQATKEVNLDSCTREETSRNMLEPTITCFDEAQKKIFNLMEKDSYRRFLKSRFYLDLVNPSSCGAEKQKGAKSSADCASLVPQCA
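MLSMR compounds (23 nl, pin-transferred) preincubated 10 min at room temperature with a 500nM (2x) first reagent, then RGS4 at 900nM (2x) plus Transcreener GDP mix added; fluorescence polarization (620/688 nm) read before and after 90 min at 30 °C.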
Hits are given with their value; ! = not active in a repeat; [ ] = remark or other dose. Only some compounds are listed: those with a hit (about 1.8% of all), similar ones and a draw of the others. Calls come from the whole dose curve; as a rule, active = well fitted curve in the direction sought with a large enough effect; inconclusive = small, poorly fitted or top-dose-only effect, or another doubt; inactive = no such curve, though single readings can be large; an effect the other way counts as inactive or inconclusive.

For CC(C)C1C(c2ccccc2)NC(c2ccccc2)CC1(O)c1ccc(F)cc1 (stereo not given) the results were GLP1R inv ag 10µM, GLP-1R agonist inactive, PTHR1 agonist inactive, KAT2A inh inactive, GLP1R cytotox inconclusive and RGS4 inh inactive.
Screening c1nc(NC2CCNCC2)c2cc(-c3ccoc3)ccc2n1 returned KAT2A inh 20µM.
Cc1nc2cc(Oc3nc(NCCN(C)C)nc4ccsc34)ccc2s1 was read as GLP1R inv ag inactive, GLP-1R agonist inactive, PTHR1 agonist inactive and GLP1R cytotox inactive.
`CCOc1cc(/C=N/NC(N)=O)cc(Br)c1OCc1ccccc1F` gave GLP1R inv ag inactive, GLP-1R agonist inactive, PTHR1 agonist inactive, KAT2A inh inactive, GLP1R cytotox inactive[1.53 µM] and RGS4 inh inactive.
`Cc1ccc(N2C(=O)C(CN3CCCCC3)C2c2ccccc2)cc1` (stereo not given) gave GLP1R inv ag inconclusive, GLP-1R agonist inactive, PTHR1 agonist inactive, KAT2A inh inactive, GLP1R cytotox inactive and RGS4 inh inactive.
For CCCCC(c1nnnn1Cc1ccco1)N1CCN(c2nc3ccccc3s2)CC1 (stereo not given) the results were GLP1R inv ag 7.1µM, GLP-1R agonist inactive, PTHR1 agonist inactive, KAT2A inh inactive, GLP1R cytotox inactive and RGS4 inh inactive.
Screening CC(C)C(NCC(=O)Nc1ccccc1C(=O)NC1CC1)c1ccccc1 (stereo not given) returned GLP1R inv ag 10µM, GLP-1R agonist inactive, PTHR1 agonist inactive, KAT2A inh inactive, GLP1R cytotox inactive and RGS4 inh inactive.
COc1cc(OC)c(NC(=O)c2nn(-c3ccc(C)cc3)c(=O)c3c2c2ccccc2n3C)cc1Cl was read as GLP1R inv ag inactive, PTHR1 agonist inactive, KAT2A inh inactive, GLP1R cytotox inactive and RGS4 inh inactive.
For COc1ccc(-c2sc(N)nc2-c2ccccc2)cc1 the results were RGS4 inh inactive.
For CC(C)NC1=C(Cl)C(=O)c2ccccc2C1=O the results were GLP1R inv ag inactive, GLP-1R agonist inactive, PTHR1 agonist inactive, KAT2A inh inactive, GLP1R cytotox 5.6µM and RGS4 inh inactive.
Cc1ccc(NC(=S)/C(C#N)=C2/Nc3ccccc3S2)cc1 was read as GLP1R inv ag 4µM, GLP-1R agonist inactive, PTHR1 agonist inactive and GLP1R cytotox inconclusive.
CCOC(=O)c1cc(-c2ccc(F)cc2)n(CCC(=O)NCc2ccc(C)cc2)c1C was read as GLP1R inv ag 10µM, PTHR1 agonist inactive, KAT2A inh inactive, GLP1R cytotox inactive and RGS4 inh inactive.
`CCOC(=O)c1c(S(=O)(=O)N2CCN(c3cccc(C(F)(F)F)c3)CC2)c(C)n(C)c1C` gave GLP1R inv ag inactive, PTHR1 agonist inactive, KAT2A inh inactive, GLP1R cytotox inactive and RGS4 inh inactive.
For CCn1c(NCc2cc(Br)ccc2NS(=O)(=O)c2ccc(C)cc2)nc2ccccc21 the results were GLP1R inv ag 11.2µM, GLP-1R agonist inactive, PTHR1 agonist inactive, KAT2A inh inactive, GLP1R cytotox inactive and RGS4 inh inactive.
`CC1CCc2c(sc(NC(=S)NC(=O)c3ccccc3)c2C#N)C1` (stereo not given) gave GLP1R inv ag inactive, GLP-1R agonist inactive, PTHR1 agonist inactive, KAT2A inh inactive, GLP1R cytotox inactive and RGS4 inh inconclusive.
For CSc1cccc(NC(=S)N2CCCN(Cc3cccc(Cl)c3)C2)c1 the results were GLP1R inv ag 3.5µM, GLP-1R agonist inactive, PTHR1 agonist inactive, KAT2A inh inactive, GLP1R cytotox inactive and RGS4 inh inactive.
For COC(=O)c1c(C)[nH]c(/C=N/Nc2ccccc2)c1C the results were GLP1R inv ag 10µM, GLP-1R agonist inactive, PTHR1 agonist inactive, KAT2A inh inactive, GLP1R cytotox inactive and RGS4 inh inactive.
Screening COc1ccc(N2CCN(c3ccc(-c4nc(-c5ccccc5C)no4)cc3[N+](=O)[O-])CC2)cc1 returned GLP1R inv ag inactive, PTHR1 agonist inactive, KAT2A inh inactive, GLP1R cytotox inactive and RGS4 inh inactive.
`CC1Cc2ccccc2N1c1ncnc2c1nnn2Cc1ccccc1` (stereo not given) gave GLP1R inv ag inactive, GLP-1R agonist inactive, PTHR1 agonist inactive, KAT2A inh 22.4µM, GLP1R cytotox inactive and RGS4 inh inactive.
COc1ccccc1Nc1nc(-c2ccccc2Cl)c2cc(Br)ccc2n1 was read as GLP1R inv ag inactive, PTHR1 agonist inactive, KAT2A inh inactive, GLP1R cytotox inactive and RGS4 inh inactive.
For Cc1cc([N+](=O)[O-])cc2c1NC(=O)C2(O)N1CCCCCC1 (stereo not given) the results were GLP1R inv ag inactive, GLP-1R agonist inactive, PTHR1 agonist inactive, KAT2A inh inactive, GLP1R cytotox inactive and RGS4 inh inactive.
For Oc1ccc(C[C@H]2CN([C@@H](Cc3ccc(O)cc3)CN3CCC[C@@H]3CN3C(=S)NC[C@@H]3Cc3ccccc3)C(=S)N2CCc2ccccc2)cc1 the results were GLP1R inv ag inconclusive, GLP-1R agonist inactive, PTHR1 agonist inactive and GLP1R cytotox inactive.
For CN(C(=O)CO)c1c(I)c(C(=O)NCC(O)CO)c(I)c(C(=O)NCC(O)CO)c1I (stereo not given) the results were GLP-1R agonist inactive.
COc1ccccc1Nc1c2c(nc3ccc(NC(=O)/C=C/c4cccc(OC)c4OC)cc13)CCCC2 was read as GLP1R inv ag inconclusive, PTHR1 agonist inactive, KAT2A inh inactive, GLP1R cytotox inconclusive and RGS4 inh inactive.
Cc1cc(-c2ccc(C(C)C)c(S(=O)(=O)N3CCN(c4ccccc4)CC3)c2)on1 was read as GLP1R inv ag inconclusive, GLP-1R agonist inactive, PTHR1 agonist inactive, KAT2A inh inactive, GLP1R cytotox inactive and RGS4 inh inactive.
For O=C(CC(c1ccccc1)c1ccccc1O)NCc1ccccc1Cl (stereo not given) the results were GLP1R inv ag 10µM, GLP-1R agonist inactive, PTHR1 agonist inactive, KAT2A inh inactive, GLP1R cytotox inactive and RGS4 inh inactive.
Screening CC1CCc2c(nc3sc4c(c3c2N)CCCC4)C1 (stereo not given) returned GLP1R inv ag 5.62µM, GLP-1R agonist inactive, PTHR1 agonist inactive, KAT2A inh inactive, GLP1R cytotox inconclusive and RGS4 inh inactive.
